The results in this text go back to the supplement of paper PMC7156485.

What all share (conditions): concentration: 10 µM; 24 h
Assay [1] concerns HCC1569. Put plainly: cell number relative to DMSO (% of DMSO); higher = more cells (less growth inhibition / toxicity). In outline:
(§1)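 Cell number or H1.0 nuclear intensity appears as percent of the plate control, based on the median of replicates. Measurements came from HCC1569 and TDF cells exposed in triplicate to compounds at 10 µM for 24 h at 37 °C, then imaged in six fields per well at ×10. Positional effects were smoothed out of HCC1569 values.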

In assay [2] the test system is TDF. Described as above. In outline:
as §1

In assay [3] the test system is TDF. Put plainly: H1.0 immunofluorescence intensity relative to DMSO (% of DMSO); higher = stronger H1.0 induction, active = 120 or more. In outline: as §1
Assay [4] has as its system HCC1569. Put plainly: H1.0 immunofluorescence intensity relative to DMSO (% of DMSO); higher = stronger H1.0 induction, active = 140 or more. Put shortly:
as §1

SMILES strings stand for the structures.
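Wherever H1.0 immunofluorescence intensity relative to DMSO is given: TDF is a line of transformed human dermal fibroblasts of mesenchymal origin.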
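Wherever cell number relative to DMSO is given: TDF denotes transformed human dermal fibroblasts of mesenchymal origin.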

As to `C=C1CC2C3C=C(C)C4=CC(=O)CCC4(C)C3CCC2(C)C1(OC(C)=O)C(C)=O` (stereo not given) [Melengestrol Acetate], the cell number is 102 in assay [1] and 103 in assay [2]. The H1.0 immunofluorescence intensity is 94.3 (inactive) in assay [3] and 109 (inactive) in assay [4].
As for `CC(=O)O/N=C1\C(=O)N(Cc2cc(Cl)ccc2Cl)c2ccc(Cl)cc21`, the cell number was 99.5 in assay [1] and 107 in assay [2]. Moreover, the H1.0 immunofluorescence intensity in assay [3] was 97.2 (inactive); in assay [4], 99.5 (inactive).
Taken in the same sequence, the figures for `Nc1nc(=O)c2ncc(=O)[nH]c2[nH]1` [Isoxanthopterin] were 104, 108, 92.2 (inactive) and 94.9 (inactive).
For `O=P(O)(O)C(Cl)(Cl)P(=O)(O)O` [Clodronic acid], the cell number came out at 101 in assay [1] and 103 in assay [2]. Further, the values for the H1.0 immunofluorescence intensity in assay [3] and in assay [4] were 88.3 (inactive) and 102 (inactive), respectively.
For `CCCCCC(=O)C=CC1C(O)CC(O)C1CC=CCCCC(=O)O` (stereo not given) [15-keto-prostaglandin F2a], the cell number in assay [1] worked out at 101; in assay [2], 108. Also, the H1.0 immunofluorescence intensity in assay [3] is 92.9 (inactive); in assay [4] it was 103 (inactive).
Taken in the same sequence, the figures for `CON=C(C(=O)NC1C(=O)N2C(C(=O)[O-])=C(C[N+]3(C)CCCC3)CSC12)c1csc(N)n1` (stereo not given) [Cefepime] were 99.6, 97, 91.1 (inactive) and 110 (inactive).
Take `COC(=O)c1sccc1S(=O)(=O)Nc1ccc(Nc2ccccc2)cc1OC`: the cell number in assay [1] was 99.7; in assay [2], 92.5. Further, the H1.0 immunofluorescence intensity in assay [3] is 88.2 (inactive); in assay [4], 112 (inactive).
Consider `CCCCc1oc2ccccc2c1C(=O)c1cc(I)c(OCCN(CC)CC)c(I)c1.Cl` [Amiodarone.HCl], for which the cell number was 99.7 in assay [1] and 105 in assay [2]. For the same compound, the results for the H1.0 immunofluorescence intensity in assay [3] and in assay [4] were 93.8 (inactive) and 110 (inactive), respectively.
As for `CN(C)C(=S)NN=C(c1ccccn1)c1ccccn1` [(Z)-di(2-pyridinyl)methanone N,N-dimethylthiosemicarbazone], the cell number came out at 75.1 in assay [1] and 52.4 in assay [2]. Besides, the results for the H1.0 immunofluorescence intensity in assay [3] and in assay [4] were 107 (inactive) and 106 (inactive), respectively.
Consider `CCC1OC(=O)C(C)C(OC2CC(C)(OC)C(O)C(C)O2)C(C)C(OC2OC(C)CC(N(C)C)C2O)C(C)(O)CC(C)CN(C)C(C)C(O)C1(C)O` (stereo not given) [Azithromycin], for which the cell number stood at 106 in assay [1] and 109 in assay [2]. Also, the results for the H1.0 immunofluorescence intensity in assay [3] and in assay [4] were 91.2 (inactive) and 105 (inactive), respectively.
In the same order, the values of `O=c1c(-c2ccc(O)cc2)coc2cc(O)cc(O)c12` are 97.6, 100, 96.6 (inactive) and 104 (inactive).
In the same order, the values of `CN1C2CCC1CC(OC(=O)c1c[nH]c3ccccc13)C2` (stereo not given) [Tropisetron] are 102, 92.9, 101 (inactive) and 112 (inactive).
For the compound `CCCCCCCCCCCCCCCC(=O)NCC(COP(=O)([O-])OCC[N+](C)(C)C)OC` (racemic) [rac-2-Methoxy-3-hexadecanamido-1-propylphosphocholine], the cell number in assay [1] was 75.4; in assay [2], 65. Besides, the figures for the H1.0 immunofluorescence intensity in assay [3] and in assay [4] were 185 (active) and 142 (active), respectively.
Taken in the same sequence, the figures for `NC(C(=O)O)C(O)C(=O)O` (racemic) [DL-threo-beta-hydroxyaspartic acid] were 101, 110, 96.7 (inactive) and 95.9 (inactive).
As for `CCCCCCCCCCCCCCCCCC(=O)NCC(COP(=O)([O-])OCC[N+](C)(C)C)OC` (racemic) [rac-2-Methoxy-3-octadecanamido-1-propylphosphocholine], the values for the cell number in assay [1] and in assay [2] were 101 and 84.5, respectively. Further, the figures for the H1.0 immunofluorescence intensity in assay [3] and in assay [4] were 95.2 (inactive) and 101 (inactive), respectively.
